# NCOA3 inh – inhibits human SRC3 coactivator | 0.17% of 360,000 active | HEK293 GAL4-SRC3 luciferase reporter, luminescence | inhibition, % at 3.6 µM | Q9Y6Q9 | AID 588352;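 active = inhibition above a per-campaign cutoff, the mean of all compounds plus 3 SD, cut at about 60% in these data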;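 note: higher means less SRC3-driven luciferase light from the GAL4 reporter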
# SRC2 inh – inhibits human steroid receptor coactivator 2; Q15596; HEK293 GAL4-SRC2 luciferase reporter, luminescence; inhibition, % at 9 µM; 0.17% of 370,000 active; AID 651957;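 active = inhibition above the mean inhibition of all tested compounds plus 3 SD, set per campaign, cut at about 52% in these data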
# NR2F2 inh – blocks human COUP-TFII nuclear receptor. 0.7% of 370,000 active. HEK293T NGFI-A luciferase reporter, luminescence. P24468. AID 686940. inhibition, % at 8.6 µM;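 active = inhibition above a per-plate cutoff, mean inhibition of test wells between control levels plus 3 SD, cut at about 38% in these data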;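 note: cells cotransfected with COUP-TFII expression vector driving the NGFI-A reporter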
# NCOA1 inh – inhibits human SRC1 coactivator. Q15788. HEK293 GAL4-SRC1 luciferase reporter, luminescence. inhibition, % at 3.6 µM. 0.12% of 360,000 active. AID 588354;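 active = inhibition above the campaign mean plus 3 SD, with each screening campaign given its own cutoff, cut at about 60% in these data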
# LRH-1 inv ag – inverse agonists of human LRH-1 (NR5A2) | AID 602396 | O00482 | HEK293T StAR-luciferase reporter, LRH-1 transfected, 24 h | 0.13% of 360,000 active | inhibition, % at 3.6 µM;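 active = inhibition above the mean inhibition of all tested compounds plus 3 SD, cut at about 73% in these data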
# VP16 Luc counter – counter-screen for COUP-TFII antagonists: inhibitors of VP16. shares compounds with NR2F2 inh. 25% of 2,500 active. AID 687007. inhibition, % at 8.5 µM. HEK293 Gal4-VP16 luciferase reporter, luminescence; in the data active = inhibition above about 13%
# COUP-TFII conf – COUP-TFII (NR2F2) inhibition, confirmation assay; shares compounds with NR2F2 inh; HEK293 NGFI-A luciferase reporter, luminescence; inhibition, % at 8.5 µM; 45% of 2,500 active; AID 687008;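 active = mean inhibition over three repeats above a set limit taken from the earlier primary screen, cut at about 38% in these data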
# Hits are given with their value; . = inactive; / = not tested or not shown. The list is not random: actives were taken first. Their share in the collection is about 0.84%.
SMILES,NCOA3 inh,SRC2 inh,NR2F2 inh,NCOA1 inh,LRH-1 inv ag,VP16 Luc counter,COUP-TFII conf
Cc1cc(C)c(CN2CCN(C(=O)Cn3cnc4c(NCc5ccccc5)ncnc43)CC2)c(C)c1,.,.,80,.,.,.,70
COc1ccccc1N1CCN(C(=O)CCNS(=O)(=O)c2cc(Br)cnc2N)CC1,.,.,.,.,.,/,/
COc1cccc(CNc2nc3cc(-c4ccccc4)sc3c(=O)n2C)c1OC,.,.,.,.,.,/,/
COc1cc2c(cc1OC)C1CCc3cc4c(cc3C1N=C2)OCO4 (centres undefined),.,.,.,.,.,/,/
CN(C)c1cc[n+](Cc2c(Cl)cccc2Cl)cc1,.,.,47,.,.,.,.
CCC[N+]1(CC#CCC(c2ccccc2)c2ccccc2)CCCCC1,.,.,52.4,.,.,.,.
CCOC(=O)N1CCN(c2ncnc3c2[nH]c2ccc(F)cc23)CC1,.,.,63.7,.,.,.,39.7
COc1ccc(NS(=O)(=O)c2ccc(N3CCCCC3)c(N)c2)cc1,.,.,55.9,.,.,.,42.7
Cc1cc(NNC(=O)c2cccc(C(F)(F)F)c2)nc2c1c(C)nn2C,.,.,50,.,.,.,43
CC(C)[C@H](N)C(=O)N[C@H](C(=O)N1CCC2CCN(Cc3ccccc3)CC21)C(C)C (some centres undefined),/,.,.,/,/,/,/
CCOC(=O)C1CCN(C(=O)C(C)N(c2ccc(Oc3ccccc3)cc2)S(C)(=O)=O)CC1 (centres undefined),.,.,45.4,.,.,.,.
C=C(C(=O)c1ccccc1)C(NC(C)(C)C)c1ccccc1 (centres undefined),.,60,80,.,73,67,92
CCc1ccc(NC(=O)c2ccc(F)c(S(=O)(=O)NCC3COc4ccccc4O3)c2)cc1 (centres undefined),.,.,38,.,.,.,.
COc1ccc(NC(=O)CSc2ccccn2)cc1OC,.,.,.,.,.,/,/
Cc1ccc(/C=C2\SC(=S)N(/N=C/c3cc([N+](=O)[O-])ccc3O)C2=O)o1,.,/,/,.,.,/,/
O=C(CN1C(=O)c2ccccc2S1(=O)=O)c1ccc2c(c1)OCCCO2,93,93,100,93,93,93,109
O=C(C1CCN(c2ncnc3c2nc2n3CCCCC2)CC1)N1CCN(c2cccc(Cl)c2)CC1,.,.,50,.,.,.,.
O=C(NC1CCCCN(Cc2cccc(Cl)c2)C1=O)c1ccc(F)cc1 (centres undefined),/,.,.,/,/,/,/
CN(C)c1cc[n+](CC[n+]2ccc(N(C)C)cc2)cc1,.,.,.,.,.,/,/
Nc1cc(S(=O)(=O)N2CCCCC2)ccc1N1CCOCC1,.,.,.,.,.,/,/
CCCCOCCCNc1ncnc2c1[nH]c1ccccc12,.,.,66.5,.,.,13.6,63.3
CCOC(=O)N1CCN(c2ncnc3c2[nH]c2ccc(OC)cc23)CC1,.,.,.,.,.,/,/
Cc1cnc(NC(=O)COc2ccccc2Cl)s1,.,.,41,.,.,.,.
C=CCc1cccc2cc(C(=O)Nc3ccccc3C(=O)O)c(=O)oc12,.,.,41,.,.,.,47
C=CCn1c(COc2cccc(C)c2C)nnc1SCC(=O)N1CCN(c2ccccc2)CC1,.,.,44.4,.,.,.,37.8
SMILES,NCOA3 inh,SRC2 inh,NR2F2 inh,NCOA1 inh,LRH-1 inv ag,VP16 Luc counter,COUP-TFII conf
Cc1ccc(S(=O)(=O)Nc2cc(C(=O)O)ccc2N2CCC(C)CC2)cc1C,/,.,.,/,/,/,/
CCOC(=O)N1CCN(C(=O)c2ccc3c(c2)NC(=O)/C(=C\c2ccc(OC)c(OC)c2)S3)CC1,.,.,.,.,.,/,/
CCOCCCNc1ncnc2c1[nH]c1ccccc12,.,.,.,.,.,/,/
O=C(Sc1cccc2cccnc12)c1ccc(F)cc1,/,.,43,/,/,47,44
Cc1nc2ccccn2c1-c1csc(Nc2cccc(O)c2)n1,.,.,.,.,.,/,/
NC(=O)[C@@H]1CCCN1C(=O)[C@H](CCc1ccccc1)NC(=O)[C@H]1O[C@@H](n2cnc3c(N)ncnc32)[C@H](O)[C@@H]1O,/,.,.,/,/,/,/
